ALDH1A1 block = ALDH1A1 (human) enzyme inhibition; P00352; actives 7.3% (n = 220,000); AID 1030; Purified ALDH1A1, NADH fluorescence, propionaldehyde substrate; Potency, µM (doses to about 75.3 µM), actives largely listed as inhibitors; active = well fitted inhibition curve with a large enough effect, not every such curve was filed as active; inconclusive = small, poorly fitted or top-dose-only effect, or another doubt; inactive = no such curve, though single readings can be large or run the other way
Target sequence (P00352 whole entry, looked up): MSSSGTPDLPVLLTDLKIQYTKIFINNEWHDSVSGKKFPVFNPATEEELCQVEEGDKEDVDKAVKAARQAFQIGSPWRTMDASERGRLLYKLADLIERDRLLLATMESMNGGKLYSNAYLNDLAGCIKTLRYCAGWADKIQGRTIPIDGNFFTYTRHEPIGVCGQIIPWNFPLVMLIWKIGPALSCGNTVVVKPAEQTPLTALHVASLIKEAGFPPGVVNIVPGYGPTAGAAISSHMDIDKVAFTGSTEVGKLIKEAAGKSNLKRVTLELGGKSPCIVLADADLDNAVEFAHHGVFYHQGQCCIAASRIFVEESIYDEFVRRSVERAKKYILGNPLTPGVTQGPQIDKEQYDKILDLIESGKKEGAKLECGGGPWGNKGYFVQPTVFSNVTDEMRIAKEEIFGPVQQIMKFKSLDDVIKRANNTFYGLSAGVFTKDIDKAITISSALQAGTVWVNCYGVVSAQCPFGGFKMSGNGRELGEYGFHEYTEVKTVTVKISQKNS
NPSR antag = neuropeptide S receptor (human) antagonism, cAMP; actives 1% (n = 220,000); CHO-NPSR cells, cAMP TR-FRET, antagonist mode; Q6W5P4; Potency, µM (top dose mostly 38.3 µM), most hits filed as inhibitors; also: nearly all actives have a fitted effect of over 50% in size
IMPase Li inh = membrane-permeable IMPase blocker, potentiated with lithium. AID 1457. CHO-M1 cells, IP1 TR-FRET (IP-One), carbachol + lithium. Potency, µM (titrated, usually from 59.4 µM), most hits filed as inhibitors. actives 0.35% (n = 210,000);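 also: IP1 builds up when IMPase is blocked and the TR-FRET signal falls; nearly all actives have a fitted effect of over 50% in size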
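Steps: plate 2000 CHO-M1 cells per well and culture 16–30 h; add compound and lithium; incubate 30 min, 37C; add d2-IP1 tracer and Eu cryptate anti-IP1 antibody in lysis buffer; read after 10 min at room temperature.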
HPGD block = HPGD (human) dehydrogenase inhibition | AID 894 | P15428 | purified HPGD, NADH fluorescence kinetic, PGE2 substrate | Potency, µM, most hits filed as inhibitors | actives 4.3% (n = 150,000); active = well fitted inhibition curve with a large enough effect, not every such curve was filed as active; inconclusive = small, poorly fitted or top-dose-only effect, or another doubt; inactive = no such curve, though single readings can be large or run the other way
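NADH formation kinetics: reaction with 30 uM PGE2 and 1 mM NAD+ (final), 20 nM enzyme, Tris-HCl pH 8 with Tween 20, after 15 min compound preincubation at room temperature. Fluorescence change, last versus first of five reads.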
12-hLO inh = inhibitors of human 12-lipoxygenase (ALOX12); P18054; purified 12-hLO, xylenol orange hydroperoxide absorbance; Potency, µM (doses to about 57.1 µM), actives largely listed as inhibitors; actives 0.12% (n = 150,000); AID 1452; also: nearly all actives have a fitted effect of over 55% in size
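Hydroperoxide output read as Fe(III)-xylenol orange absorbance, 573-to-405 nm ratio, after 30 min reaction with 40 uM arachidonic acid. Enzyme: 150 nM purified human 12hLO, 15 min compound preincubation; 25 mM Hepes pH 7.0, room temperature.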
IMPase cell inh = IMPase inhibition in cells; P97697; CHO-M1 cells, IP1 accumulation, HTRF TR-FRET ratio; inhibition (IP1 accumulation), % at 46.1 µM; 120,000 tested, under 10 active; AID 901; active = well fitted curve in the direction sought with a large enough effect in the signal ratio, not every such curve was filed as active; inconclusive = small, poorly fitted or top-dose-only effect, or a change in a side signal; inactive = no such curve, though single readings can be large or run the other way; the % refers to the signal ratio;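 also: cells stimulated with carbachol in lithium chloride buffer; higher means more IMPase inhibition seen as more IP1 and lower FRET ratio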
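The IP-One HTRF competitive assay in carbachol-stimulated CHO-M1 cells quantifies cellular IP1. Compounds spanned up to 46 uM final, and activity is expressed as AC50 from concentration-response fits of the ratio and donor data.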
Numbers stand for hits; . = inactive; ? = inconclusive; / = not tested or not shown; [ ] = another dose, or the depositor's remark. This is a sample that favours compounds with a hit; in the whole collection about 8.9% have one here. Unless noted, calls follow the shape of the dose curve; as a rule, active = well fitted curve in the direction sought with a large enough effect; inconclusive = small, poorly fitted or top-dose-only effect, or another doubt; inactive = no such curve, though single readings can be large; an effect the other way counts as inactive or inconclusive.

SMILES | ALDH1A1 block | NPSR antag | IMPase Li inh | HPGD block | 12-hLO inh | IMPase cell inh
COc1ccc(Cl)cc1NC(=O)/C=C/C(=O)O | . | . | / | / | / | /
Cn1cccc1/C=N/n1c(-c2ccc(Cl)cc2Cl)n[nH]c1=S | ? | . | . | 12.6µM | . | .
CN(C(N)=S)c1ccccc1 | . | . | . | . | . | .
CN(C)c1ccc(-c2nc3ccccc3c(=O)[nH]2)cc1 | / | . | / | / | / | /
Cc1ccc2nc(SCc3ccc([N+](=O)[O-])cc3)[nH]c2c1 | ? | ? | . | ? | . | .
CCOc1ccc(/C=C/C(O)=C2/C(=O)N(C)C3(C)CC2c2ccccc2O3)cc1OC (configuration not stated) | ? | . | . | / | / | /
O=C(CSCCO)Nc1nccs1 | . | . | . | . | . | .
Cc1cc(C)cc(OCc2nnc(SCC(=O)c3ccccc3)o2)c1 | . | . | . | 28µM | . | .[1.84 µM]
Cc1ccc(-c2n[nH]c(=S)n2/N=C/c2cccn2C)cc1 | . | . | . | 8.91µM | . | .
CCOc1cc(C=O)c(Br)cc1OC1CCCC1 | . | . | . | . | . | .
COc1cc(/C=N/n2c(-c3ccccc3)n[nH]c2=S)cc(OC)c1OC | / | . | / | / | / | /
Cc1ccc(C(=O)NNC(=O)Cn2nnc3ccccc32)cc1 | / | . | / | / | / | /
CCOC(=O)c1c(C)oc2c1c(CN1CCN(CCO)CC1)c(O)c1ccccc12 | 0.35µM | . | . | / | / | /
CC1CCN(c2[nH]c(=S)c(C#N)c3c2CCCC3)CC1 | 10µM | . | ? | 11µM | . | .
O=[N+]([O-])c1ccc(OCC(O)CN(CCO)CCO)cc1 (configuration not stated) | . | . | . | . | . | /
CC(C)OC(=O)c1c(NC(=O)CCC(=O)O)sc2c1CCCCC2 | . | . | . | . | . | /
CNC(=S)NNC(=O)c1cn(C)nc1C | . | . | . | / | / | /
COc1cc(OC)cc(C(=O)NC(=S)NCCc2ccccc2)c1 | 1.1µM | ? | . | . | 4µM | .
O=C(/C=C/c1ccccc1Cl)N(Cc1ccccc1)C1CCS(=O)(=O)C1 (configuration not stated) | 11.2µM | . | . | . | . | .
CCOc1ccccc1Nc1nc(-c2sc(NC(=O)c3ccc([N+](=O)[O-])cc3)nc2C)cs1 | 0.79µM | . | . | . | . | .
COc1ccc(-c2nc3ccccc3c(=O)n2NC(=S)N(C)C)cc1 | 4µM | . | . | 14µM | . | .
C=CCn1c(SCC(=O)NC23CC4CC(CC(C4)C2)C3)nc2cc(C(=O)O)ccc2c1=O | 12.6µM | . | . | / | / | /
Cc1occc1-c1nnc(SCC(=O)N2CCc3ccccc32)o1 | 0.79µM | . | . | . | . | .
N#CCCN(C1CCCCC1)S(=O)(=O)CCOc1ccccc1 | 8.9µM | . | . | . | . | .
CCn1c2ccccc2c2cc(NC(=O)COC(=O)Cc3cn4ccsc4n3)ccc21 | ? | . | . | ? | . | .
SMILES | ALDH1A1 block | NPSR antag | IMPase Li inh | HPGD block | 12-hLO inh | IMPase cell inh
COc1cccc(Nc2nc3ccccc3n2C(C)C)c1 | . | . | . | . | . | /
CCCCn1c(N)c(N(CC)C(=O)CSc2nnnn2-c2cc(C)ccc2C)c(=O)[nH]c1=O | 11µM | . | . | / | / | /
COc1ccc(-c2nc(-c3cccs3)c(-c3cccs3)[nH]2)cc1O | ? | 10µM | . | ? | . | .
Cc1sc2ncnc(OCC(=O)Nc3ccc4c(c3)OCCO4)c2c1C | 20µM | . | . | . | . | .
O=C(CN1CCCCC1)Nc1ccccc1Oc1ccccc1 | / | .[7.67 µM] | / | / | / | /
CCn1c(N)c(C(=O)Nc2ccccc2C(=O)OC)sc1=S | 28µM | . | . | 25µM | . | .
O=C(c1ccco1)N1CCN(Cc2nnnn2CC2CCCO2)CC1 (configuration not stated) | 20µM | . | . | / | / | /
O=C(NNC(=O)C1CCCCC1)c1ccco1 | . | . | . | / | / | /
COCCCNS(=O)(=O)c1ccc(SC)cc1 | ? | . | . | . | . | /
CC(C)CCNC(=O)CC1Nc2c3ccccc3nc(=S)n2C1=O (configuration not stated) | . | . | . | . | . | ?
COc1ccc(-c2cn(-c3ccc(C)cc3)c(=O)n2CC(=O)Nc2cccc(F)c2)cc1 | . | . | . | . | . | .
CCCCCCn1c(C(C)NC(=O)c2ccco2)nc2ccccc21 (configuration not stated) | 5µM | . | . | . | . | .
COC(=O)c1ccc(C(NC(=O)OCc2ccccc2)/C(F)=C/[C@@H](C)C(=O)NCCN2CCOCC2)cc1 (some centres not stated) | . | / | . | . | . | /
O=C(CSCc1ccc(Cl)cc1)N/N=C/c1ccc(OCC(=O)Nc2ccccc2)cc1 | ? | . | . | . | . | .
Cc1nc2cnc(Oc3ccccc3)nc2n(-c2ccccc2)c1=O | 22.4µM | / | . | . | . | /
CC(=O)Nc1cc(C(C)(C)C)c(O)c(C(C)(C)C)c1 | 11.2µM | . | . | . | . | .
O=c1c(-c2ccccc2)c(O)c2c(n1-c1ccccc1)CCCC2 | . | . | . | . | . | /
CCOc1ccc(NC(=O)C2CC(=O)N3CCCN=C3S2)cc1 (configuration not stated) | 14.1µM | . | . | . | . | .
O=C1CN(C(=O)c2ccc(Br)o2)C(c2ccc(F)cc2)c2cc(Cl)ccc2N1 (configuration not stated) | 22.4µM | . | . | . | . | .
CCOc1ccc(-n2c(SCC(=O)Nc3ccc4c(c3)OCO4)nc3c(c2=O)SCC3)cc1 | . | . | . | . | . | .
O=C(CCN1CCCCC1)c1ccccc1 | 1.1µM | . | . | . | . | .
COc1ccccc1/C=C/C(=O)OCC(=O)Nc1c(F)cccc1F | . | . | . | / | / | /
O=C(/C=C/NNC(=O)c1ccc(Br)cc1)c1ccccc1 | 10µM | . | . | . | ? | .
CCCCCN=CC1=C(O)CC(c2ccccc2)CC1=O (configuration not stated) | . | . | . | / | / | /
CC1CCCC(NC(=O)COC(=O)c2cc(S(=O)(=O)N3CCCCC3)ccc2N2CCOCC2)C1C (configuration not stated) | 10µM | . | . | . | . | .
CCN1CCN(Cc2ccc(NC(=O)c3ccc(C)c(NC(=O)c4cccc5[nH]ccc45)c3)cc2C(F)(F)F)CC1 | / | . | / | / | / | /
COc1ccc(NC(=O)C2CC2)cc1NS(=O)(=O)c1ccc(F)cc1 | . | . | . | . | . | .
COC(=O)C1CSc2[nH]c(=O)sc2C1c1ccc(OC)c(OC)c1 (configuration not stated) | 7.9µM | . | . | . | . | .
